Laboratory results published in PubChem BioAssay (NCATS).
Records with an inconclusive call do not appear. Active and inactive are the calls of the source. The call rests on the fitted dose curve; in most records, active means well fitted cell-killing curve with a large enough effect; inconclusive means small, poorly fitted or top-dose-only effect, or effect the other way; inactive means no such curve, though single readings can be large or run the other way.

Key:
[1] = Quantitative High-Throughput drug screen in 47 multiple myeloma cell lines against the NCATS MIPE library collection: JIM1_ECACC cell viability assay (AID 1918964)
Method in brief: (§1)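 Approved and investigational drugs from MIPE 4.0 were added by pin tool to 500 cells per well. After 48 hours at 37C, ATP-based CellTiter-Glo luminescence indicated remaining viability.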

[2] = Quantitative High-Throughput drug screen in 47 multiple myeloma cell lines against the NCATS MIPE library collection: INA6_PLB cell viability assay (AID 1918965; further: nearly all actives have a fitted effect of over 55% in size)
Method in brief: as §1

[3] = Quantitative High-Throughput drug screen in 47 multiple myeloma cell lines against the NCATS MIPE library collection: JJN3_DSMZ cell viability assay (AID 1918966; further: nearly all actives have a fitted effect of over 50% in size)
Method in brief: as §1

[4] = Quantitative High-Throughput drug screen in 47 multiple myeloma cell lines against the NCATS MIPE library collection: H1112_PLB cell viability assay (AID 1918967; further: nearly all actives have a fitted effect of over 30% in size)
Method in brief: as §1

[5] = Quantitative High-Throughput drug screen in 47 multiple myeloma cell lines against the NCATS MIPE library collection: Karpas25_ECACC cell viability assay (AID 1918968; further: nearly all actives have a fitted effect of over 35% in size)
Method in brief: as §1

[6] = Quantitative High-Throughput drug screen in 47 multiple myeloma cell lines against the NCATS MIPE library collection: KMS27_JCRB cell viability assay (AID 1918970); further: nearly all actives have a fitted effect of over 30% in size
Method in brief: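 Myeloma cells (500 per well) were exposed to MIPE 4.0 compounds for 48 h at 37 °C, 5% CO2; viability was read as ATP luminescence with CellTiter-Glo, normalized to DMSO-only (100%) and media-only (0%) wells.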

[7] = Quantitative High-Throughput drug screen in 47 multiple myeloma cell lines against the NCATS MIPE library collection: KMS12BM_JCRB cell viability assay (AID 1918971); further: nearly all actives have a fitted effect of over 35% in size
Method in brief: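 Myeloma cells (500 per well) were exposed to MIPE 4.0 compounds by pin transfer and incubated 48 hours at 37C, 5% CO2. Viability was read as ATP by CellTiter-Glo luminescence, normalised to DMSO (100%) and media-only (0%) wells.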

[8] = Quantitative High-Throughput drug screen in 47 multiple myeloma cell lines against the NCATS MIPE library collection: KMS12PE_JCRB cell viability assay (AID 1918972); further: nearly all actives have a fitted effect of over 30% in size
Method in brief: as §1

[9] = Quantitative High-Throughput drug screen in 47 multiple myeloma cell lines against the NCATS MIPE library collection: KMS20_JCRB cell viability assay (AID 1918973); further: nearly all actives have a fitted effect of over 45% in size
Method in brief: as §1

[10] = Quantitative High-Throughput drug screen in 47 multiple myeloma cell lines against the NCATS MIPE library collection: KMS21BM_JCRB cell viability assay (AID 1918974); settings: ATP luminescence, 48 h; viability: at 45.8 µM (top of the series) unless noted
Method in brief: as §1
Potency means the concentration at half of the fitted maximal effect.

Structure (SMILES) | Potency [1] | Potency [2] | Potency [3] | Potency [4] | Potency [5] | Potency [6] | Potency [7] | Potency [8] | Potency [9] | Potency [10]
CN1CCN(CCCN2c3ccccc3Sc3ccc(Cl)cc32)CC1 | 3.32 µM (active) | 14.8 µM (active) | 18.7 µM (active) | 20.9 µM (active) | 5.26 µM (active) | 16.6 µM (active) | 16.6 µM (active) | 8.33 µM (active) | 8.33 µM (active) | 6.62 µM (active)
CCCCc1oc2ccccc2c1C(=O)c1cc(I)c(OCCN(CC)CC)c(I)c1 | 18.7 µM (active) | 16.6 µM (active) | 18.7 µM (active) | – | 5.9 µM (active) | 6.62 µM (active) | 18.7 µM (active) | 26.4 µM (active) | – | –
Nc1c2c(nc3ccccc13)CCCC2 | inactive | – | 5.26 µM (active) | inactive | inactive | inactive | – | inactive | – | –
CS(=O)(=O)CCNCc1ccc(-c2ccc3ncnc(Nc4ccc(OCc5cccc(F)c5)c(Cl)c4)c3c2)o1 | 6.62 µM (active) | 3.32 µM (active) | – | 0.0743 µM (active) | 0.372 µM (active) | 10.5 µM (active) | 20.9 µM (active) | 4.69 µM (active) | 1.48 µM (active) | 11.8 µM (active)
CC(=O)OCC(CCn1cnc2cnc(N)nc21)COC(C)=O | inactive | inactive | – | inactive | inactive | – | inactive | inactive | inactive | –
CC12CC3CC(C)(C1)CC(N)(C3)C2 | inactive | 20.9 µM (active) | – | – | 20.9 µM (active) | – | inactive | – | 20.9 µM (active) | –
CC1COc2c(N3CCN(C)CC3)c(F)cc3c(=O)c(C(=O)O)cn1c23 (stereo unspecified) | inactive | – | inactive | inactive | inactive | 18.7 µM (active) | inactive | – | – | 5.26 µM (active)
CCOC(=O)c1ncn2c1CN(C)C(=O)c1cc(F)ccc1-2 | inactive | inactive | – | inactive | inactive | – | 5.9 µM (active) | inactive | – | –
O=C1c2c(O)ccc(O)c2C(=O)c2c(NCCNCCO)ccc(NCCNCCO)c21 | 1.66 µM (active) | 0.0526 µM (active) | 4.18 µM (active) | 0.332 µM (active) | 0.296 µM (active) | 0.59 µM (active) | 1.05 µM (active) | 2.96 µM (active) | 0.132 µM (active) | 1.48 µM (active)
Cc1ccc(C(=O)Nc2ccc(S(=O)(=O)O)c3cc(S(=O)(=O)O)cc(S(=O)(=O)O)c23)cc1NC(=O)c1cccc(NC(=O)Nc2cccc(C(=O)Nc3cc(C(=O)Nc4ccc(S(=O)(=O)O)c5cc(S(=O)(=O)O)cc(S(=O)(=O)O)c45)ccc3C)c2)c1 | inactive | 4.69 µM (active) | inactive | – | inactive | inactive | inactive | inactive | – | inactive
COC(=O)Nc1nc2ccc(C(=O)c3cccs3)cc2[nH]1 | 0.001 µM (active) | 0.001 µM (active) | – | 0.0132 µM (active) | – | – | 0.0026 µM (active) | – | – | –
Nc1nc2c(ncn2COC(CO)CO)c(=O)[nH]1 | 20.9 µM (active) | 1.32 µM (active) | 20.9 µM (active) | 26.4 µM (active) | 2.64 µM (active) | 10.5 µM (active) | 18.7 µM (active) | 14.8 µM (active) | 1.05 µM (active) | –
COc1cc2c(c(OC)c1OC)-c1ccc(OC)c(=O)cc1[C@@H](NC(C)=O)CC2 | inactive | inactive | – | – | inactive | – | – | inactive | – | inactive
Clc1ccccc1C(c1ccccc1)(c1ccccc1)n1ccnc1 | 0.0743 µM (active) | 16.6 µM (active) | – | 14.8 µM (active) | 18.7 µM (active) | – | 16.6 µM (active) | 7.43 µM (active) | – | –
O=C1Cc2cc(CCN3CCN(c4nsc5ccccc45)CC3)c(Cl)cc2N1 | inactive | 18.7 µM (active) | – | 23.5 µM (active) | 18.7 µM (active) | 8.33 µM (active) | 20.9 µM (active) | – | – | –
CN1C2CCC1CC(OC(=O)C(CO)c1ccccc1)C2 (stereo unspecified) | inactive | inactive | inactive | inactive | – | inactive | inactive | inactive | inactive | –
NC(=O)NO | 1.66 µM (active) | 0.166 µM (active) | 2.35 µM (active) | 2.96 µM (active) | 0.166 µM (active) | 0.743 µM (active) | 1.48 µM (active) | 0.833 µM (active) | 0.0935 µM (active) | –
CCN1CCCC1CNC(=O)c1cc(S(=O)(=O)CC)c(N)cc1OC (stereo unspecified) | inactive | inactive | inactive | inactive | inactive | inactive | – | inactive | inactive | –
CC#C[C@]1(O)CC[C@H]2[C@@H]3CCC4=CC(=O)CCC4=C3[C@@H](c3ccc(N(C)C)cc3)C[C@@]21C | 0.526 µM (active) | 0.662 µM (active) | 1.48 µM (active) | 0.743 µM (active) | 0.372 µM (active) | 0.264 µM (active) | 1.18 µM (active) | 0.469 µM (active) | 0.743 µM (active) | –
N[C@@H](Cc1c[nH]c2ccc(O)cc12)C(=O)O | inactive | inactive | – | inactive | – | inactive | – | inactive | – | –
O=C(Nc1ccc([N+](=O)[O-])cc1Cl)c1cc(Cl)ccc1O | 1.05 µM (active) | 0.935 µM (active) | 1.87 µM (active) | 1.32 µM (active) | 0.332 µM (active) | 0.935 µM (active) | 1.48 µM (active) | 0.469 µM (active) | 0.59 µM (active) | 1.05 µM (active)

Structure (SMILES) | Potency [1] | Potency [2] | Potency [3] | Potency [4] | Potency [5] | Potency [6] | Potency [7] | Potency [8] | Potency [9] | Potency [10]
CC(C)C(=O)Nc1ccc([N+](=O)[O-])c(C(F)(F)F)c1 | 13.2 µM (active) | 6.62 µM (active) | – | 3.32 µM (active) | 3.32 µM (active) | 0.935 µM (active) | inactive | 13.2 µM (active) | 7.43 µM (active) | –
CC[C@@]1(O)C(=O)OCc2c1cc1n(c2=O)Cc2cc3c(CN(C)C)c(O)ccc3nc2-1 | 0.743 µM (active) | 0.0296 µM (active) | 5.9 µM (active) | 0.418 µM (active) | 0.662 µM (active) | 0.0833 µM (active) | 1.87 µM (active) | 2.64 µM (active) | 0.235 µM (active) | –
CC(C)NCC(O)COc1ccc(CCOCC2CC2)cc1 (stereo unspecified) | inactive | inactive | – | inactive | inactive | inactive | – | inactive | – | –
Cn1cnc2c1c(=O)[nH]c(=O)n2C | 4.69 µM (active) | 7.43 µM (active) | 16.6 µM (active) | 18.7 µM (active) | 9.35 µM (active) | 9.35 µM (active) | 18.7 µM (active) | 5.9 µM (active) | 5.9 µM (active) | 9.35 µM (active)
OCCN1CCN(CCCN2c3ccccc3Sc3ccc(C(F)(F)F)cc32)CC1 | 16.6 µM (active) | 16.6 µM (active) | – | 23.5 µM (active) | 2.96 µM (active) | – | – | 9.35 µM (active) | 16.6 µM (active) | 14.8 µM (active)
CC[N+](CC)(CC)CCOc1cccc(OCC[N+](CC)(CC)CC)c1OCC[N+](CC)(CC)CC | inactive | – | inactive | inactive | inactive | – | – | – | – | –
O=C(c1ccc(F)cc1)C1CCN(CCn2c(=O)[nH]c3ccccc3c2=O)CC1 | inactive | 20.9 µM (active) | – | inactive | – | inactive | inactive | inactive | – | –
Cc1cn([C@H]2C[C@H](N=[N+]=[N-])[C@@H](CO)O2)c(=O)[nH]c1=O | inactive | – | 5.26 µM (active) | 23.5 µM (active) | 26.4 µM (active) | 5.26 µM (active) | inactive | – | – | –
CN(CCOc1ccc(NS(C)(=O)=O)cc1)CCc1ccc(NS(C)(=O)=O)cc1 | inactive | inactive | inactive | – | inactive | – | – | inactive | – | –
COc1ccccc1OCC(O)CN1CCN(CC(=O)Nc2c(C)cccc2C)CC1 (stereo unspecified) | inactive | inactive | – | inactive | – | inactive | inactive | inactive | inactive | –
CN(Cc1cnc2nc(N)nc(N)c2n1)c1ccc(C(=O)N[C@@H](CCC(=O)O)C(=O)O)cc1 | 0.0264 µM (active) | 0.0372 µM (active) | 0.0469 µM (active) | 0.0662 µM (active) | 1.18 µM (active) | 0.0296 µM (active) | 6.62 µM (active) | – | – | –
C[C@@H]1CC(=O)NN=C1c1ccc(NN=C(C#N)C#N)cc1 | inactive | 18.7 µM (active) | 20.9 µM (active) | 20.9 µM (active) | 18.7 µM (active) | inactive | 18.7 µM (active) | inactive | – | –
O=C(c1ccc(OCCN2CCCCC2)cc1)c1c(-c2ccc(O)cc2)sc2cc(O)ccc12 | 37.2 µM (active) | 18.7 µM (active) | 20.9 µM (active) | – | – | 20.9 µM (active) | – | 23.5 µM (active) | 16.6 µM (active) | 13.2 µM (active)
COc1ccc2[nH]cc(CCNC(C)=O)c2c1 | 0.0074 µM (active) | – | – | inactive | inactive | inactive | inactive | inactive | inactive | –
CC1(C)O[C@H]2CC(=O)OC[C@]23[C@H]2CC[C@@]4(C)[C@H](c5ccoc5)OC(=O)[C@H]5O[C@]54[C@]2(C)C(=O)C[C@@H]13 | inactive | – | – | inactive | inactive | inactive | inactive | inactive | inactive | inactive
CC(C)NCC(O)c1ccc(O)c(O)c1 (stereo unspecified) | 13.2 µM (active) | – | 20.9 µM (active) | inactive | 0.0418 µM (active) | 1.18 µM (active) | – | 5.26 µM (active) | 1.18 µM (active) | 0.372 µM (active)
COc1cc2nc(N3CCN(C(=O)C4COc5ccccc5O4)CC3)nc(N)c2cc1OC (stereo unspecified) | – | 20.9 µM (active) | – | 18.7 µM (active) | 20.9 µM (active) | – | 6.62 µM (active) | 5.9 µM (active) | – | –
CCOC(=O)C(C)(C)Oc1ccc(Cl)cc1 | – | inactive | inactive | – | 0.662 µM (active) | inactive | – | inactive | inactive | –
CCC1(c2ccccc2)C(=O)NCNC1=O | – | 3.32 µM (active) | – | 2.96 µM (active) | 1.66 µM (active) | – | – | – | – | –
NS(=O)(=O)c1cc2c(cc1Cl)NCNS2(=O)=O | – | inactive | 7.43 µM (active) | 9.35 µM (active) | – | inactive | – | inactive | – | –
